Assay outcomes (PubChem)
Sampled rows, rich in hits. Any-hit rate of the full collection: about 2.4%.
CHO-K1 Ca antag = nonselective inhibitor or artifact in parental CHO-K1 cells; ATP-induced calcium, Fluo-8 fluorescence; inhibition, % at 3 µM; 360,000 compounds, 0.6% hits;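 active = inhibition above a per-plate cutoff, the plate's mean sample inhibition plus 3 SD, cut at about 24% in these data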;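 also: 0% = DMSO plus EC80 ATP and 100% = DMSO alone without ATP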
M1 PAM parental = M1 PAM counterscreen hit in parental CHO-K1 cells; ATP EC20, Fluo-8 calcium fluorescence; 0% at ATP EC20, 100% at ATP max; activation, % at 3 µM; 360,000 compounds, 0.02% hits; AID 602247;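 active = activation above the run cutoff, the mean activation of all test compounds plus 3 SD, cut at about 40% in these data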;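 also: peak over basal fluorescence ratio in a 140 s read after ATP addition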
M1 ag = human M1 muscarinic receptor agonism; P11229; CHO-K1 hM1, Fluo-8 calcium fluorescence, agonist mode; 0% DMSO, 100% acetylcholine EC100; activation, % at 3 µM; 360,000 compounds, 0.33% hits;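 active = activation above the run's mean compound activation plus 3 SD, cut at about 16% in these data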;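 also: peak over basal fluorescence ratio within a 140 s kinetic read after compound addition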
Target sequence (P11229 whole entry, looked up): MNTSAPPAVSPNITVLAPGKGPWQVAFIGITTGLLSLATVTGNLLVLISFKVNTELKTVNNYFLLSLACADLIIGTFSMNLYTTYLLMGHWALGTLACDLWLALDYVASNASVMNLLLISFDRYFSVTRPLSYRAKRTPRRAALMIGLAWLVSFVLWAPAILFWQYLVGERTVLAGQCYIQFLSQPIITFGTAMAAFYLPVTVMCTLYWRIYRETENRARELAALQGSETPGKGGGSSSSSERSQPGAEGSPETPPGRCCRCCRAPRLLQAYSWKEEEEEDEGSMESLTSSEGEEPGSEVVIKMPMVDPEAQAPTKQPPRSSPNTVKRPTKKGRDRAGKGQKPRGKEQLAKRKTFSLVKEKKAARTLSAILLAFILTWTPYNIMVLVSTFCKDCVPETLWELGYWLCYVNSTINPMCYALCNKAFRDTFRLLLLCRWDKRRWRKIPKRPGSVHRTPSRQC
M1 antag = human CHRM1 antagonism; P11229; CHO-K1 hM1, Fluo-8 calcium fluorescence, ACh EC80 antagonist; inhibition, % at 3 µM; 360,000 compounds, 1.3% hits; AID 588852;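 active = percent inhibition above its own plate's cutoff, namely the mean of that plate's compound wells plus 3 SD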;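 also: peak over basal fluorescence ratio during 140 s after agonist addition; 0% = ACh EC80 plus DMSO and 100% = DMSO alone without agonist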
CHRM1 PAM = human CHRM1 positive allosteric modulation; CHO-K1 hM1, Fluo-8 calcium fluorescence, ACh EC20; 0% = ACh EC20, 100% = maximal ACh; activation, % at 3 µM; 360,000 compounds, 0.088% hits; P11229; in the data active = activation above about 19%, passing the limit was not always enough
CHO-K1 Ca ag = nonselective activator or artifact in parental CHO-K1 cells. Fluo-8 calcium fluorescence; scaled to maximal ATP response, vehicle zero. activation, % at 3 µM. 360,000 compounds, 0.48% hits. AID 602248; in the data active = activation above about 15%;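 also: untransfected CHO-K1 host cells lacking M1 receptor as counterscreen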
Numbers without * were called inactive; nt = not tested or not shown.

SMILES | CHO-K1 Ca antag | M1 PAM parental | M1 ag | M1 antag | CHRM1 PAM | CHO-K1 Ca ag
COc1ccc(-c2nc(SC(CC(=O)NCCN3CCOCC3)c3cccs3)n[nH]2)cc1 (stereo not given) | -11.2 | 6.2 | -1.8 | -6.6 | 8.8 | -0.6
CCc1nc(OCC(=O)c2ccccc2)c(C#N)c2c1COC(C)(C)C2 | 25.0* | -7.2 | -3.7 | 5.6 | -4.4 | 1.4
Cc1ccc(N/C(N)=N/c2nc(C)cc(N3CCCCC3)n2)c(C)c1 | 25.2* | 3.6 | -10.3 | 33.7* | -31.7 | 10.5
CN(C(=O)C(Cl)Cl)C1CC2C=CC1C2 (stereo not given) | -7.8 | 20.7 | -4.1 | -13.3 | 12.1 | 16.1*
O=C(Nc1nnc([C@H]2C[C@H](O)[C@@H](CO)O2)s1)c1cccc(Oc2ccccc2)c1 | 24.7* | -17.2 | 0.6 | -0.4 | 9.0 | -0.3
OCC1(CCc2ccccc2)CCN(C/C=C/c2ccccc2)CC1 | -12.1 | 30.1 | -8.0 | 24.8 | -24.3 | 21.2*
Cc1c(C(=O)N2CCN(c3ccccn3)CC2)oc2c1C(=O)CC(C)(C)C2 | -9.6 | 1.2 | 0.1 | 9.9 | -9.9 | 7.1
O=C(Nc1cccc(S(=O)(=O)NC2=NCCC2)c1)c1cc(=O)[nH]c2ccccc12 | -7.2 | 3.5 | -2.6 | -10.4 | 8.1 | 0.0
CCOc1ccc(NCc2cccn2-c2nnc(N3CCC(C(=O)NCCCN4CCCCC4C)CC3)s2)cc1 (stereo not given) | -12.0 | 20.9 | -5.7 | 53.5* | -23.3 | 0.8
O=C(NCc1ccccc1CN1CCCC1)c1ccc(S(=O)(=O)Nc2ccccc2)cc1 | 14.2 | -15.6 | -6.3 | 24.8 | -16.6 | 1.9
CC(C)CN(CC(C)C)C(=O)Nc1cccc([N+](=O)[O-])c1 | -11.1 | 0.1 | -10.4 | 5.0 | -2.6 | 15.3*
COCc1cc(CN2CCN(CCc3ccccc3)C(CCO)C2)ccc1OC (stereo not given) | -4.3 | 20.1 | -6.5 | -10.2 | 5.0 | 0.9
COC(=O)[C@@]1(Cc2ccccc2)[C@H]2C(=O)N(C)C(=O)[C@H]2[C@H]2CN=C(SCC(=O)c3ccccc3)N21 | -1.7 | 9.1 | -11.0 | 101.6* | -32.5 | 0.8
CC(=O)Nc1ccc(-c2ccnc3c2CC(C(=O)NCc2ccco2)O3)cc1 (stereo not given) | 7.7 | 13.1 | -1.7 | -0.9 | 4.4 | 2.1
CCCCCn1c(=O)[nH]c2cc(C(=O)O)ccc2c1=O | -0.8 | 11.2 | -0.4 | -9.4 | 9.6 | 0.2
CN1CCN(c2ccc(NC(=O)c3cccc(OCc4ccccc4)c3)cc2)CC1 | -4.2 | 11.6 | -9.7 | -17.0 | -22.7 | 0.7
O=C(O)Cn1c(=O)c2c3c(sc2n(Cc2ccccc2F)c1=O)CCCC3 | 6.5 | 2.5 | -0.6 | 4.5 | 9.3 | -0.5
CC1(c2nnnn2Cc2ccccc2)CCC(=O)N1CCc1c[nH]c2ccccc12 (stereo not given) | -6.1 | 17.5 | nt | nt | nt | 10.0
Cc1nc2ccc(NC(=O)c3cncc(Br)c3)cc2s1 | -5.1 | 14.1 | -1.1 | -12.6 | 9.5 | 1.6
COc1ccc(-n2c(=O)c3c4c(sc3n(CC(N)=O)c2=O)CCCCC4)cc1 | -12.6 | 14.6 | -3.5 | -6.0 | 1.8 | 0.6
COc1ccc(C(=O)NCc2nnc(SCC(=O)Nc3nc4ccccc4s3)o2)cc1OC | -10.2 | -4.5 | -5.1 | -11.6 | 2.7 | -0.3
CCOC(=O)c1c(C)sc2c1N(C(=O)CN(CC)CC)c1cc(Cl)ccc1S2 | -15.9 | 5.6 | -5.4 | 12.0 | -13.8 | 0.0
COc1ccc(-c2csc(N(CCCN(C)C)C(=O)c3ccccc3Cl)n2)cc1 | -15.8 | 10.8 | -9.1 | 52.7* | -27.7 | 2.9
CC(=NNC(=S)N1CCN(c2ccccn2)CC1)c1nccs1 | 7.8 | 6.7 | -5.8 | -2.4 | -6.2 | 0.4
COc1ccc(N(C)S(=O)(=O)c2cccc(C(=O)Nc3ccc4c(c3)OCCO4)c2)cc1 | 8.2 | -9.5 | -1.0 | 12.1 | -1.8 | 5.5
SMILES | CHO-K1 Ca antag | M1 PAM parental | M1 ag | M1 antag | CHRM1 PAM | CHO-K1 Ca ag
O=C1CCC/C(=N/Nc2ccc(Cl)cc2)C1 | 5.6 | 2.0 | -4.3 | -4.7 | 9.5 | -0.2
CC(=O)Nc1ccc(S(=O)(=O)N2CCC(C(=O)NCc3ccncc3)CC2)cc1 | -7.8 | 1.7 | -2.5 | -5.6 | 7.1 | 0.7
CCOC(=O)C1(Cc2ccccc2)CCCN(S(=O)(=O)N(C)C)C1 (stereo not given) | -16.2 | -0.3 | -6.0 | -8.8 | 6.7 | 0.8
Cc1cc(=O)oc2ccc(OCC(=O)N(Cc3ccc(F)cc3)Cc3ccco3)cc12 | 37.5* | -5.9 | 3.4 | 33.8* | -15.4 | 5.8
CCCCCCCCCCOC(=O)Cn1c(COc2ccccc2)[n+](C)c2ccccc21 | 5.0 | 2.1 | -5.6 | 69.6* | -30.0 | 0.9
CCN1CCN(CCNC(=O)c2ccc3nc(-c4cccc(C)c4)c(-c4cccc(C)c4)nc3c2)CC1 | -12.1 | 9.5 | -5.0 | 82.9* | -25.0 | 2.1
CCOC(=O)c1cccc(NC(=O)C2CCN(S(=O)(=O)c3cccs3)CC2)c1 | 2.5 | 0.7 | -1.6 | -1.8 | -1.9 | 5.1
O=C(CSc1nnc(NC(=O)c2c(F)cccc2F)s1)NC1CCCC1 | -6.1 | -19.1 | -2.0 | 7.9 | -6.9 | 0.2
CCOC(=O)[C@@H]1[C@H]2COc3cc(OC)ccc3[C@H]2N2C(=O)N(c3ccc(C(F)(F)F)cc3)C(=O)[C@]12C | 33.0* | -19.6 | 4.4 | 41.2* | -20.6 | 7.7
COc1ccc(C(=O)NCc2cccs2)cc1S(=O)(=O)N1CCOCC1 | -5.9 | -0.6 | -4.2 | -3.9 | 5.7 | 0.6
C=CCn1c(O)c(C(CC)=NCc2cccnc2)c(=O)[nH]c1=O | 25.5* | -4.8 | -0.8 | -1.0 | 10.6 | -0.3
O=C(ONc1ccc(N=NC(=O)c2ccccc2O)cc1)c1ccccc1 | 28.1* | -15.6 | -3.8 | 19.7 | -11.3 | 0.1
COc1cc(NS(=O)(=O)c2ccc(NC(=S)NC(=O)c3ccco3)cc2)ncn1 | 18.6 | 3.6 | -6.2 | 4.0 | -1.8 | 17.8*
COc1cccc(Nc2nc(C(N)C3CCCCC3)cs2)n1 (stereo not given) | -2.4 | 6.1 | 5.2 | -4.5 | 3.2 | 3.7
CNS(=O)(=O)c1cccc(C(=O)OCc2cc(=O)oc3c(C)c(O)ccc23)c1 | -7.8 | 12.0 | 0.6 | 1.7 | -6.8 | 15.4*
CCOC(=O)C1(C)CCCCCN1C(=O)c1ccccc1F (stereo not given) | -7.9 | 27.3 | -2.4 | 1.0 | 0.7 | 0.1
O=C(Nc1cccc(C(F)(F)F)c1)c1csc([C@H]2C[C@H](O)[C@@H](CO)O2)n1 | 16.0 | -7.8 | -1.3 | -15.5 | 7.7 | 0.8
O=C1NC[C@H](c2ccccc2)OC(=O)[C@H](Cc2ccc(F)cc2)C/C=C\C[C@H]1CC(=O)N(CCO)Cc1ccccc1 | 6.1 | -7.0 | 0.6 | 41.7* | -21.2 | 7.7
COc1ccc(NC(=O)c2ccccc2)c([N+](=O)[O-])c1 | -8.4 | 5.1 | -1.7 | -8.8 | 9.4 | 1.5
NC(=O)c1c(NC(=O)CN2CCOCC2)sc2c1CCC2 | 0.9 | -4.9 | 18.1* | -49.9 | 24.8* | 0.8
C=CCc1cc(Cl)ccc1OCCOCCNC(C)CC (stereo not given) | -8.7 | -1.7 | -8.2 | 38.4* | -24.5 | 2.8
COc1ccc(C2c3c(-c4ccccc4O)n[nH]c3C(=O)N2Cc2ccco2)cc1OC (stereo not given) | -9.4 | 14.8 | -4.5 | -9.3 | 0.6 | 1.3
CN(CC(=O)N1CCCc2c1c(=O)oc1ccc(O)cc21)Cc1ccccc1 | 3.3 | 14.9 | -6.9 | 24.4* | -25.7 | 0.9
